In PubChem BioAssay (EPA / NIEHS):
The source made the active and inactive calls. How the source made its calls: active means hit-call score of the fitted dose curve at least 0.9, where 1 is the maximum; inactive means score below 0.9.

Experiments:
[1] = read-out: Interferon-gamma inducible Protein 10 (IP10), CXCL10 (gene 3627); test: BSK_hDFCGF_IP10: BioMAP Diversity Plus: hDFCGF Assay for Interferon-gamma inducible Protein 10 (IP10) Biomarker Activity (AID 2283053); details: primary human foreskin fibroblasts; actives raise or lower the signal
Method in brief: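 ELISA read-out of IP-10 (CXCL10) from primary human skin fibroblasts, 24 h after compound addition. Gain or loss of signal versus DMSO baseline, bidirectional curve fitting.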

[2] = read-out: Urokinase-type plasminogen activator receptor (uPAR), PLAUR (gene 5329); test: BSK_CASM3C_uPAR: BioMAP Diversity Plus: CASM3C Assay for Urokinase-type plasminogen activator receptor (uPAR) Biomarker Activity (AID 2283054); details: primary human coronary artery smooth muscle cells; actives raise or lower the signal;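 further: cell-surface uPAR protein level quantified by ELISA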
[3] = read-out: Vascular cell adhesion molecule 1 (VCAM1), VCAM1 (gene 7412); test: BSK_CASM3C_VCAM1: BioMAP Diversity Plus: CASM3C Assay for Vascular cell adhesion molecule 1 (VCAM1) Biomarker Activity (AID 2283055); details: primary human coronary artery smooth muscle cells; actives raise or lower the signal;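 further: VCAM-1 protein level quantified by ELISA on the cells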
[4] = read-out: Epidermal growth factor receptor (EGFR), EGFR (gene 1956); test: BSK_hDFCGF_EGFR: BioMAP Diversity Plus: hDFCGF Assay for Epidermal growth factor receptor (EGFR) Biomarker Activity (AID 2283057); details: primary human foreskin fibroblasts; actives raise or lower the signal
Method in brief: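 ELISA readout of EGFR on human dermal fibroblasts (primary foreskin cells), 24 h post-dosing; bidirectional curve fit vs DMSO baseline, gain or loss of signal scored.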

[5] = read-out: Interleukin-8 (IL8), CXCL8 (gene 3576); test: BSK_hDFCGF_IL8: BioMAP Diversity Plus: hDFCGF Assay for Interleukin-8 (IL8) Biomarker Activity (AID 2283058); details: primary human foreskin fibroblasts; actives raise or lower the signal
Method in brief: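 ELISA read-out of IL-8 from primary human foreskin fibroblast cultures taken 24 h after dosing; values are bidirectional fits relative to DMSO vehicle.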

[6] = BSK_hDFCGF_Proliferation: Cell Proliferation Assessment in the BioMAP Diversity Plus: hDFCGF Assay (AID 2283059); details: primary human foreskin fibroblasts;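 further: curves fitted for both rise and fall of signal versus DMSO baseline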
Method in brief: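 Steps: dose primary human dermal fibroblasts (foreskin); […] fix in 10% TCA; stain with 0.1% SRB; read 560 nm; fit gain or loss of signal against DMSO.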

[7] = read-out: Macrophage colony-stimulating factor (MCSF), CSF1 (gene 1435); test: BSK_hDFCGF_MCSF: BioMAP Diversity Plus: hDFCGF Assay for Macrophage colony-stimulating factor (MCSF) Biomarker Activity (AID 2283060); details: primary human foreskin fibroblasts; actives raise or lower the signal
Method in brief: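 ELISA read-out of M-CSF in human dermal foreskin fibroblast cultures, 24 h after chemical dosing; gain or loss of signal fitted bidirectionally relative to DMSO baseline.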

[8] = BSK_hDFCGF_SRB: Viability Assessment in the BioMAP Diversity Plus: hDFCGF Assay (AID 2283061); details: primary human foreskin fibroblasts;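 further: cells exposed to compound for 24 h before the read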
Method in brief: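 Primary human foreskin fibroblasts; 24 h post-dose; fixed 10% TCA, stained 0.1% SRB, A560 read; total protein as overt cytotoxicity measure; curves fit bidirectionally vs DMSO control.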

[9] = read-out: Monokine induced gamma interferon (MIG), CXCL9 (gene 4283); test: BSK_hDFCGF_MIG: BioMAP Diversity Plus: hDFCGF Assay for Monokine induced gamma interferon (MIG) Biomarker Activity (AID 2283063); details: primary human foreskin fibroblasts; actives raise or lower the signal
Method in brief: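 Fibroblasts (human foreskin, primary) dosed, 24 h, MIG by ELISA; fit bidirectional vs DMSO.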

[10] = read-out: Vascular cell adhesion molecule 1 (VCAM1), VCAM1 (gene 7412); test: BSK_hDFCGF_VCAM1: BioMAP Diversity Plus: hDFCGF Assay for Vascular cell adhesion molecule 1 (VCAM1) Biomarker Activity (AID 2283065); details: primary human foreskin fibroblasts; actives raise or lower the signal;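 on AC50: VCAM-1 protein level quantified by ELISA after 24 h chemical exposure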
Method in brief: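 ELISA read-out of VCAM-1 on human skin fibroblasts, 24 h post-dose; gain or loss of signal fitted bidirectionally against DMSO baseline.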

[11] = read-out: Plasminogen activator inhibitor-1 (PAI1), SERPINE1 (gene 5054); test: BSK_hDFCGF_PAI1: BioMAP Diversity Plus: hDFCGF Assay for Plasminogen activator inhibitor-1 (PAI1) Biomarker Activity (AID 2283066); details: primary human foreskin fibroblasts; actives raise or lower the signal
Method in brief: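 ELISA readout of PAI-1 from primary human skin fibroblast cultures, 24 h after compound addition. Gain or loss of signal was fitted bidirectionally against DMSO baseline.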

[12] = read-out: Intercellular Adhesion Molecule 1 (ICAM1), ICAM1 (gene 3383); test: BSK_KF3CT_ICAM1: BioMAP Diversity Plus: KF3CT Assay for Intercellular Adhesion Molecule 1 (ICAM1) Biomarker Activity (AID 2283067); details: primary human keratinocytes with fibroblasts; actives raise or lower the signal
Method in brief: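 ELISA readout of ICAM-1; KF3CT human skin co-culture (keratinocytes + foreskin fibroblasts), 24 h post-dose; gain/loss fit vs DMSO baseline.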

[13] = read-out: Interferon-gamma inducible Protein 10 (IP10), CXCL10 (gene 3627); test: BSK_KF3CT_IP10: BioMAP Diversity Plus: KF3CT Assay for Interferon-gamma inducible Protein 10 (IP10) Biomarker Activity (AID 2283068); details: primary human keratinocytes with fibroblasts; actives raise or lower the signal
Method in brief: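 KF3CT co-culture (keratinocytes + foreskin fibroblasts), 24 h compound, IP-10 by ELISA; bidirectional fit vs DMSO baseline.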

[14] = BSK_KF3CT_SRB: Viability Assessment in the BioMAP Diversity Plus: KF3CT Assay (AID 2283069); details: primary human keratinocytes with fibroblasts;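 further: total protein by sulforhodamine B staining as a cytotoxicity measure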
Method in brief: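 Cytotoxicity was gauged by SRB staining (0.1% SRB, 10% TCA fixation, 560 nm) of parallel cultures at 24 h. The cells were primary human skin keratinocytes co-cultured with fibroblasts, and activity was fitted in both directions against DMSO.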

[15] = read-out: Interleukin-1 alpha (IL1a), IL1A (gene 3552); test: BSK_KF3CT_IL1a: BioMAP Diversity Plus: KF3CT Assay for Interleukin-1 alpha (IL1a) Biomarker Activity (AID 2283070); details: primary human keratinocytes with fibroblasts; actives raise or lower the signal
Method in brief: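 IL-1a was detected by ELISA 24 h after chemical treatment of a co-culture of human skin keratinocytes and foreskin fibroblasts. Gain or loss of signal was fitted against the DMSO baseline.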

[16] = read-out: Transforming growth factor beta 1 (TGFb1), TGFB1 (gene 7040); test: BSK_KF3CT_TGFb1: BioMAP Diversity Plus: KF3CT Assay for Transforming growth factor beta 1 (TGFb1) Biomarker Activity (AID 2283072); details: primary human keratinocytes with fibroblasts; actives raise or lower the signal
Method in brief: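 Read-out: ELISA for TGF-b1 in keratinocyte/foreskin fibroblast human skin co-culture, 24 h after dosing; bidirectional curve fit vs DMSO baseline; gain or loss of signal scored.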

[17] = read-out: TIMP metallopeptidase inhibitor 2 (TIMP2), TIMP2 (gene 7077); test: BSK_KF3CT_TIMP2: BioMAP Diversity Plus: KF3CT Assay for TIMP metallopeptidase inhibitor 2 (TIMP2) Biomarker Activity (AID 2283071); details: primary human keratinocytes with fibroblasts; actives raise or lower the signal
Method in brief: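 ELISA readout of TIMP-2 in keratinocyte plus foreskin fibroblast co-cultures (human skin primary cells), 24 h post-dose. Gain or loss of signal fitted relative to DMSO.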

[18] = read-out: Matrix Metallopeptidase 1 (MMP1), MMP1 (gene 4312); test: BSK_hDFCGF_MMP1: BioMAP Diversity Plus: hDFCGF Assay for Matrix Metallopeptidase 1 (MMP1) Biomarker Activity (AID 2283064); details: primary human foreskin fibroblasts; actives raise or lower the signal
Method in brief: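 MMP1 levels quantified by ELISA 24 h after dosing human dermal fibroblast cultures, with parallel SRB total-protein staining for overt cytotoxicity. Data fitted in both directions against DMSO baseline.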

[19] = read-out: TIMP metallopeptidase inhibitor 1 (TIMP1), TIMP1 (gene 7076); test: BSK_hDFCGF_TIMP1: BioMAP Diversity Plus: hDFCGF Assay for TIMP metallopeptidase inhibitor 1 (TIMP1) Biomarker Activity (AID 2283062); details: primary human foreskin fibroblasts; actives raise or lower the signal
Method in brief: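 ELISA readout of TIMP-1 from human dermal foreskin fibroblast cultures 24 h post-dosing. Curves were fitted in both directions against DMSO baseline, with SRB total-protein staining in parallel cultures as a cytotoxicity check.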

Measured: AC50

COc1cc(C(C)C)c2c(c1)S(=O)(=O)N(COc1cc(=O)n3cccc(OCCN4CCCCC4)c3n1)C2=O
inactive: [2] | [4] | [5] | [12] | [14] | [16]
active: [1] 6.1 µM | [3] 5 µM | [6] 5.44 µM | [7] 3.29 µM | [8] 8.05 µM | [9] 5.41 µM | [10] 2.72 µM | [11] 6.38 µM | [13] 7.22 µM | [15] 5 µM

CCCCCCCCCCCCCCO
active: [1] 28.3 µM | [2] 33.3 µM | [3] 20 µM | [5] 33.3 µM | [6] 12.2 µM | [7] 24.9 µM | [8] 30.2 µM | [9] 10.8 µM | [10] 20 µM | [11] 27 µM
inactive: [4] | [12] | [13] | [14] | [15] | [17] | [16]

c1ccc(C(O[C@@H]2CCCN(CCc3ccc4c(c3)OCO4)C2)c2ccccc2)cc1
active: [1] 26 µM | [7] 20 µM | [8] 29 µM | [10] 8.8 µM | [11] 20 µM
not listed: [4] | [6] | [17] | [19]
inactive: all other assays above

CCn1nc(C)c2c1C(=O)NCC(c1ccc(O)cc1)=N2
active: [2] 8.18 µM | [6] 11 µM | [7] 3.97 µM | [11] 1.14 µM
not listed: [17] | [18]
inactive: all other assays above

C[C@]12C=CC(=O)C=C1CC[C@H]1[C@@H]3C[C@@H](O)[C@](O)(C(=O)CO)[C@@]3(C)C[C@H](O)[C@@]12F
active: [6] 0.818 µM | [7] 0.58 µM
not listed: [17] | [18]
inactive: all other assays above

c1ccc2cc3ccccc3cc2c1
not listed: [17] | [18]
inactive: all other assays above
